Measured values published in PubChem BioAssay (NCATS).
Inconclusive results are not listed. Active and inactive are the calls of the source. Calls come from the whole dose curve; as a rule, active = well fitted inhibition curve with a large enough effect; inconclusive = small, poorly fitted or top-dose-only effect; inactive = flat fitted curve, though single readings scatter.

Tests used:
Experiment in all cases: qHTS profiling for inhibitors of Plasmodium falciparum proliferation (AID 504749); note: nearly all actives have a fitted effect of over 60% in size
Details in all cases: P. falciparum in erythrocytes, SYBR Green DNA, 72 h; series mostly up to 28.7 µM
[1] = system: 7G8
In short: (§1)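 Quantitative HTS: compounds pinned into medium, infected erythrocytes added (0.3% parasitemia, 2.5% hematocrit), 72 h culture at 37 C under 5% CO2. Saponin/Triton lysis with SYBR Green I, overnight RT, then fluorescence read.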

[2] = system: AA1029
In short: as §1

[3] = system: AS120
In short: as §1

[4] = system: ATS189
In short: as §1

[5] = system: ATS95
In short: as §1

[6] = system: C2A
In short: as §1

[7] = system: CP185
In short: as §1

[8] = system: CP191
In short: as §1

[9] = system: CP192
In short: as §1

[10] = system: CP194
In short: as §1

[11] = system: CP201
In short: as §1

[12] = system: CP211
In short: as §1

[13] = system: CP215
In short: as §1

[14] = system: CP217
In short: as §1

[15] = system: CP237
In short: as §1

[16] = system: CP238
In short: as §1

[17] = system: CP247
In short: as §1

[18] = system: CP250
In short: as §1

[19] = system: CP252
In short: as §1

[20] = system: CP203
In short: as §1

Measured: Potency
Potency is the fitted concentration of half-maximal effect.

Nc1ccncc1
not listed: [20]
inactive: all other assays above

CCCC(C)(COC(N)=O)COC(=O)NC(C)C (centres undefined)
inactive: all assays above

CC(C)=CC1C(C(=O)OCc2cccc(Oc3ccccc3)c2)C1(C)C (centres undefined)
active: [1] 12.6 µM
not listed: [20]
inactive: all other assays above

CCC(C(N)=O)N1CCCC1=O (centres undefined)
not listed: [20]
inactive: all other assays above

CC(C)CC(N(C)C)C1(c2ccc(Cl)cc2)CCC1 (centres undefined)
not listed: [20]
inactive: all other assays above

O=C(NC(O)C(Cl)(Cl)Cl)NC(O)C(Cl)(Cl)Cl (centres undefined)
inactive: all assays above

CC(=O)Nc1cc([As](=O)(O)O)ccc1O
not listed: [11] | [20]
inactive: all other assays above

CC[N+](CC)(CC)CC
not listed: [13] | [20]
inactive: all other assays above

CCOP(=S)(OCC)Oc1cc(C)nc(C(C)C)n1
not listed: [20]
inactive: all other assays above

Oc1cccc2cccnc12
inactive: all assays above

Cc1ncc(CNC(=O)N(CCCl)N=O)c(N)n1
not listed: [20]
inactive: all other assays above

CN(C)CCc1ccc(O)cc1
not listed: [20]
inactive: all other assays above

NN=C(N)N
inactive: all assays above

Oc1ccccc1-c1ccccc1
not listed: [20]
inactive: all other assays above

COc1ccccc1N1CCNCC1
not listed: [20]
inactive: all other assays above

NCCc1cc(O)c(O)cc1O
not listed: [20]
inactive: all other assays above

CC(=O)[C@H]1CC[C@H]2[C@@H]3CC[C@H]4C[C@H](O)CC[C@]4(C)[C@H]3C(=O)C[C@]12C
not listed: [20]
inactive: all other assays above

CCN(CC)CCOC(=O)C(O)(c1ccccc1)c1ccccc1
not listed: [13] | [20]
inactive: all other assays above

NCC(O)c1ccc(O)cc1 (centres undefined)
inactive: all assays above

CN1CCN(C(=O)O[C@H]2c3nccnc3C(=O)N2c2ccc(Cl)cn2)CC1
not listed: [20]
inactive: all other assays above

NCC1(CC(=O)O)CCCCC1
not listed: [20]
inactive: all other assays above

OCCOc1ccccc1
not listed: [20]
inactive: all other assays above

CC(=O)[C@H]1CC[C@H]2[C@@H]3CC[C@H]4C[C@](C)(O)CC[C@]4(C)[C@H]3CC[C@]12C
not listed: [20]
inactive: all other assays above

COc1ccc(C(=O)c2c(C)n(CCN3CCOCC3)c3ccccc23)cc1
active: [1] 12.6 µM
not listed: [18]
inactive: all other assays above

O=P1(NCCCl)OCCCN1CCCl (centres undefined)
not listed: [20]
inactive: all other assays above

O=C(O)c1ccc2[nH]cc(CCCCN3CC=C(c4ccccc4)CC3)c2c1
not listed: [17] | [20]
inactive: all other assays above

CC1NCCOC1c1ccccc1 (centres undefined)
not listed: [15]
inactive: all other assays above
